This excerpt belongs to a sample that is enriched for hits.
Giardia FBPA inh – blocks Giardia fructose-bisphosphate aldolase activity. A8B2U2. purified Giardia FBPA. Potency, µM (doses to about 59.6 µM), for the others: at the highest dose activity, negative = inhibition, most hits filed as inhibitors. actives 0.71% (n = 290,000). AID 2451; note: potency is the fitted concentration of half-maximal effect; % is set by controls: 0 for no effect and ±100 for the full control effect; nearly all actives have a fitted effect of over 55% in size
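40 nM FBPA preincubated 10 min at RT with compound (up to 57.5 uM final), then substrate plus GAPDH/TPI/NAD/arsenate coupling and diaphorase/resazurin added. Fluorescence read after 20 min at RT, 525/598 nm.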
RE007 growth inh – less growth of the S. pombe RE007 Vpr strain | S. pombe RE007 Vpr strain, BacTiter-Glo ATP luminescence, 24 h | Potency, µM (highest dose often 92.2 µM), inactives show top-dose activity change, negative = less growth, actives largely listed as inhibitors | actives 0.21% (n = 360,000) | AID 651644; active = well fitted falling curve with a large enough effect; inconclusive = small, poorly fitted or top-dose-only effect; inactive = no such curve, though single readings can be large or run the other way; note: potency is the fitted concentration of half-maximal effect; % is set by controls: 0 for no effect and ±100 for the full control effect; nearly all actives have a fitted effect of over 50% in size
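Fission yeast RE007 carrying one integrated HIV-1 vpr copy, seeded at OD 0.01 in PMG+AL medium with 23 nL pinned compound. Grown 24 h at 30 degrees; viability read by BacTiter-Glo luminescence after 5 min.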
Cycloheximide cs – counter-screen for Shiga toxin inhibitors: cycloheximide protein synthesis inhibition; cell reporter, cycloheximide protein synthesis inhibition counterscreen; actives 12% (n = 300,000); AID 2314; max response, %; in the data active = max response mostly above about 13%, no sharp cut-off; inactive = mostly below about 14%; note: read at 38.3 µM for the half of the compounds with a filed dose; 0% is about no effect
LmPK inh – inhibitors of Leishmania mexicana pyruvate kinase; purified LmPK, Kinase-Glo ATP luminescence, 1 h; actives 0.37% (n = 290,000); Q27686; Potency, µM (highest dose often 57.5 µM), for inactives: at the highest dose activity change, negative = inhibition, most hits filed as inhibitors; note: potency is the fitted concentration of half-maximal effect; % is set by controls: 0 for no effect and ±100 for the full control effect
Target sequence (Q27686 whole entry, looked up): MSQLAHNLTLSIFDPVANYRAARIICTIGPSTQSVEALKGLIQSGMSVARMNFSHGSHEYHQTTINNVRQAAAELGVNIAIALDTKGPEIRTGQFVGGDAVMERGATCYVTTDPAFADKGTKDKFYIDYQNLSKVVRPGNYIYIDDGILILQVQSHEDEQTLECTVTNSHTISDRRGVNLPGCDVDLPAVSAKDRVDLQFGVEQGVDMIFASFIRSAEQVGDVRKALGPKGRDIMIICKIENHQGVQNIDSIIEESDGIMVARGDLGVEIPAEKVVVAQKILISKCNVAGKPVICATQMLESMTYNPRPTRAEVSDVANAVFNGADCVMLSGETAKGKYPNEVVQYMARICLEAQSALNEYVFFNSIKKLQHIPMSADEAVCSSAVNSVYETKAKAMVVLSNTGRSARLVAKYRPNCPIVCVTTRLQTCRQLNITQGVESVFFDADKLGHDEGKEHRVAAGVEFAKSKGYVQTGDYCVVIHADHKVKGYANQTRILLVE
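Pyruvate kinase activity monitored as ATP production (luciferase luminescence). Conditions: 0.1 nM enzyme, 0.5 mM PEP, 0.1 mM ADP, 1 h, RT; normalized against uninhibited and no-enzyme wells.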
TbPYK inhibitor – inhibitors of Trypanosoma brucei pyruvate kinase; TbPYK enzyme, Kinase-Glo Plus ATP luminescence, 45 min; actives 0.12% (n = 410,000); Potency, µM (doses to about 76.8 µM), without a hit: at the top dose activity, negative = inhibition, most hits filed as inhibitors; Q57TT1; note: potency is the fitted concentration of half-maximal effect; % is set by controls: 0 for no effect and ±100 for the full control effect; nearly all actives have a fitted effect of over 50% in size
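Assay buffer: 50 mM TEA pH 7.2, 100 mM KCl, 10 mM MgCl2, 0.05% BSA, 0.01% Tween-20. Pyruvate kinase from T. brucei plus substrate met compound, then ADP (130 uM final). Luminescence was read post 45 min RT.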
Shiga inhibitor – Shiga toxin inhibition. actives 9.2% (n = 290,000). inhibition, % at 38.7 µM. Vero cells, Shiga toxin protein synthesis inhibition reporter; in the data active = inhibition mostly above about 28%, no sharp cut-off; inactive = mostly below about 43%; note: 0% is about no effect
* marks the source's active call; other numbers are inactive results; ? = inconclusive; . = no result given. Unless noted, calls come from the whole dose curve; as a rule, active = well fitted curve in the direction sought with a large enough effect; inconclusive = small, poorly fitted or top-dose-only effect, or another doubt; inactive = no such curve, though single readings can be large; an effect the other way counts as inactive or inconclusive.

SMILES | Giardia FBPA inh | RE007 growth inh | Cycloheximide cs | LmPK inh | TbPYK inhibitor | Shiga inhibitor
CCCN(C(=O)CSc1ncnc2sccc12)c1c(N)n(Cc2ccccc2)c(=O)[nH]c1=O | . | -3% | . | . | 1% | .
Cc1ccc(S(=O)(=O)c2[nH]c(-c3ccccc3)nc2SC(C)C(=O)O)cc1 (configuration not stated) | . | . | . | . | -8% | .
COc1ccc(CC(=O)Nc2ccc(-c3nc4cc(C)ccc4o3)c(O)c2)cc1OC | 8% | 12% | 33* | -6% | 2% | 70
c1nc(SSc2ncnc3nc[nH]c23)c2[nH]cnc2n1 | . | -1% | . | . | 3.5µM* | .
O=C1/C(=C/c2ccco2)SC(=S)N1CCC(=O)N1CCCCC1CCO (configuration not stated) | . | -10% | 11* | 14% | -21% | 16
COc1c2c(cc3ccc(=O)oc13)CCO2 | -7% | 1% | -4 | 1% | 0% | .
N=c1oc2cc(O)ccc2cc1C(=O)Nc1nc2ccccc2s1 | -1% | -19% | 64* | -13% | 0% | 32
COc1ccccc1-c1cc(C(=O)NC2CCCC2)no1 | -2% | 2% | 16* | 3% | -10% | 71*
O=C(N/N=C/C=C/c1ccccc1[N+](=O)[O-])c1cccs1 | -7% | . | 30* | 2% | -2% | 23
COC(=O)c1sc(NC(=S)NC(=O)c2ccccc2F)nc1C | -15% | -17% | 51* | -1% | 4% | 160*
CC1CCCC(C)N1C(=O)c1cc(-c2cccs2)on1 (configuration not stated) | 7% | 14% | 26* | -5% | -1% | 70*
Cc1ccc(N=Cc2sc(O)c3ccccc23)cc1 | -13% | 4% | 33* | -13% | 3% | 80*
COc1cccc(NS(=O)(=O)c2cc(-c3cnc(C4CC4)o3)ccc2C)c1 | . | . | . | . | 4% | .
Cc1[nH]n(-c2ccccc2)c(=O)c1Sc1ccc(Cl)cc1 | 9% | -10% | 2 | 1% | 5% | -7
O=C(Nc1ccccc1)c1cccc(N2CCCC2=O)c1 | 0% | 2% | 34* | -8% | -20% | 40*
CC1CCCN(c2nc3ccsc3c(=O)s2)C1 (configuration not stated) | 6% | -6% | 44* | 0% | 2% | 119*
O=C(Nc1ccc(Oc2cccc(C(F)(F)F)c2)nc1)c1cccs1 | -19% | 8% | 4 | -5% | 6% | 7
O=C(O)c1ccc(NC2=C(Cl)C(=O)c3ccccc3C2=O)cc1 | ? | 2% | -1 | -17% | -17% | 19
Clc1ccc2nc3c4ccccc4cnn3c2c1 | 3% | 3% | 62* | -27% | -9% | 117*
CCc1ccc(NC(=O)c2sc3ncnc(N(C)C4CCCCC4)c3c2C)cc1 | . | . | . | . | 5% | .
Cc1ccc(C(=O)Nc2nnc(C)s2)cc1 | -16% | -3% | 27* | -4% | -1% | 64*
COc1ccccc1NS(=O)(=O)c1cccc(C(=O)N2CCN(Cc3ccc4c(c3)OCO4)CC2)c1 | . | -12% | . | . | -4% | .
CCC(C)c1ccccc1N1CC(C(=O)Nc2ccc(C)c(S(=O)(=O)N3CCOCC3)c2)CC1=O (configuration not stated) | . | 6% | . | . | 1% | .
Cc1cc2c(cc(C(=O)OC(C(=O)NCC3CCCO3)C(C)C)n2C)o1 (configuration not stated) | -3% | 6% | 15* | -9% | -10% | 34
CC(=O)Oc1ccc(-c2csc(Nc3ccccn3)n2)cc1 | . | -8% | . | . | -13% | .
SMILES | Giardia FBPA inh | RE007 growth inh | Cycloheximide cs | LmPK inh | TbPYK inhibitor | Shiga inhibitor
Cc1ccc(C(=O)N(C)c2ccc(OCC(=O)N3c4ccc(C)cc4C4CN(C)CCC43)cc2)cc1 (configuration not stated) | -6% | 1% | 37* | 6% | -2% | 51
c1ccc(N=Nc2ccccc2)cc1 | 3% | . | . | . | . | .
CC(=O)c1sc(NCc2ccc(C)cc2)nc1C | -9% | -6% | 43* | -2% | 0% | 103*
O=C(Nc1ccc(F)c(Cl)c1)N1CCC(CN2CCc3ccccc3C2)CC1 | . | . | . | . | -3% | .
CCc1cccc(NC(=O)c2nc(-c3ccncc3)no2)c1 | . | . | . | . | 5% | .
O=c1[nH]c(SCC2CCCCO2)nc2ccccc12 (configuration not stated) | -7% | -13% | 24* | 2% | -12% | 81*
Cc1ccc2c(CC(=O)Nc3cc(C(F)(F)F)ccc3Cl)coc2c1C | . | . | . | . | -6% | .
Cc1ccc2nc(Cl)c3cc(C(=O)NC4CCCCC4)sc3c2c1 | . | . | . | . | -7% | .
O=C(/C=C/c1ccccc1)Oc1cccc2cccnc12 | -21% | ? | 9 | 1% | -17% | 23
O=C(CSc1ccc(-c2cccnc2)nn1)Nc1ccccc1C(F)(F)F | . | 5% | 7 | -8% | -26% | -10
CC(C)NC(=S)N/N=C/c1ccc(N2CCOCC2)cc1 | -4% | -15% | 12 | -6% | -12% | -7
Cc1ccnc(NC(=O)C2CC(=O)N(c3ccc4c(c3)OCCO4)C2)c1 (configuration not stated) | . | -16% | 34* | -13% | 3% | 92*
COc1ccc(-c2cc(C(=O)NC3CCCC3)no2)cc1 | 4% | -4% | 18* | -2% | 1% | 93*
Cc1ccc(-c2cc(C(=O)O)c3cc(Br)ccc3n2)o1 | ? | . | 7 | -25% | 10µM* | 13
Cc1cccc(NC(=O)c2ccc(NCCc3ccccc3)c([N+](=O)[O-])c2)c1 | 8% | 11% | -2 | 4% | 4% | -6
CCc1ccc(C(=O)Nc2nc(C)cs2)s1 | -25% | -26% | 41* | -9% | 4% | 36*
C=CCNC(=O)c1nc2ccccc2s1 | -7% | -11% | 51* | -1% | -1% | 118*
COc1ccc(C2C3=C(N=C4SCC(=O)N42)c2ccccc2CC3)cc1OC (configuration not stated) | ? | 16% | -1 | 1% | 2% | -9
Cc1ccnc(NC(=O)Cn2c(=O)oc3ccccc32)c1 | . | 11% | 20* | 4% | -5% | 60*
COc1cccc(C(=O)C2CCCN(Cc3ccccn3)C2)c1 (configuration not stated) | -3% | -22% | -2 | 4% | -20% | 3
CC(=O)Nc1cc2nn(-c3ccccc3)nc2cc1Cl | 0% | 6% | 26* | -11% | -1% | 64*
CCOC(=O)c1cc(-c2ccc(C)cc2)n(CC(=O)Nc2ccccc2F)c1C | . | . | . | . | 1% | .
